Shown are actives, neighbours in structure and some others; about 1.5% of the full set was active somewhere.
Giardia kill – kills Giardia lamblia; Giardia lamblia trophozoite viability; activity change, % at 7.66 µM, hits read low; actives 0.15% (n = 340,000); in the data active means activity change below about -80%; inconclusive means between about -30% and that limit;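 further: parasites exposed to compound for two days anaerobically before the ATP read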
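Luminescence from cellular ATP indicates surviving trophozoites (100 cells/well) following 48 hrs anaerobic compound treatment at 37 deg C; signal develops 15-30 min at room temperature.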
TrxR1 substrate – is turned over as a substrate by rat TrxR1; O89049; purified TrxR1 substrate turnover, NADPH consumption readout; Potency, µM (doses to about 114 µM), without a hit: at the top dose activity change, negative = substrate turnover; actives 0.01% (n = 390,000); AID 588456; further: potency means the concentration at half of the fitted maximal effect; nearly all actives have a fitted effect of over 50% in size
Target sequence (O89049 whole entry, looked up): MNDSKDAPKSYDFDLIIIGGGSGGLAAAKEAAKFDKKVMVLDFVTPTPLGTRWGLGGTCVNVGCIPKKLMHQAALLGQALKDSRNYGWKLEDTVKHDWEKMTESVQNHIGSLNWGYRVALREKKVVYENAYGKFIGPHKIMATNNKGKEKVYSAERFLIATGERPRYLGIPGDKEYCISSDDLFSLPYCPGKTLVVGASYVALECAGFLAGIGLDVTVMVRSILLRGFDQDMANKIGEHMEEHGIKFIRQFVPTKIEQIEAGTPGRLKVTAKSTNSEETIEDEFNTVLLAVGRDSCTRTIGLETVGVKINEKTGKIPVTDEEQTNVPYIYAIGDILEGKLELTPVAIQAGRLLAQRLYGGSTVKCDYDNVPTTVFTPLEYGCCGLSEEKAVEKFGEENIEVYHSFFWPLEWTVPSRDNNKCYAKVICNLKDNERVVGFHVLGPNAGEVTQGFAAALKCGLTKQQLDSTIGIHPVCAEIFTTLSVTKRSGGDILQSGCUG
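Rat TrxR1, dispensed at 90 nM, was prereduced with 400 uM NADPH (final) for 5 min at ~22 deg C, then incubated with compound 15 min before 400 uM selenite. A first-read NADPH fluorescence drop versus no-compound background flagged substrates.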
PI4K2A block – blocks human PI4K2A kinase activity. purified PI4K2A, ADP-Glo luminescence, 1 h; stronger effect = lower value. AID 1346378. actives 0.13% (n = 420,000). activity change, negative = inhibition, % at 76.9 µM; in the data active means activity change below about -50%; inconclusive means mostly about -30% to -49%;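 further: -100% = wells without enzyme as full effect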
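PI4K2A activity was measured by ADP-Glo luminescence: enzyme (4 ug/mL stock) and phosphatidylinositol (1.2 mM stock) in Tris pH 7.5/MgCl2/EGTA/Triton X-100 buffer were reacted with ATP (300 microM stock) for one hour at ambient temperature.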
GALK inh – galactokinase (human) inhibition; P51570; Purified GALK, Kinase-Glo residual ATP luminescence; Potency, µM (highest dose often 57.5 µM), without a hit: top-dose activity change, negative = inhibition, usual class: inhibitors; actives 0.007% (n = 270,000); AID 1868; further: potency means the concentration at half of the fitted maximal effect
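Galactose (100 uM) and ATP (35 uM) were turned over by 5 nM GALK for 1 h at RT. Kinase-Glo Plus then converted the remaining ATP into a luminescent signal.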
TrxR1 inh – blocks rat thioredoxin reductase 1. O89049. recombinant rTrxR1, NADPH fluorescence consumption, selenite substrate. Potency, µM (highest dose often 114 µM), for inactives: at the top dose activity change, negative = inhibition, hits mostly inhibitors. actives 1% (n = 390,000); further: potency means the concentration at half of the fitted maximal effect; nearly all actives have a fitted effect of over 65% in size
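Rat TrxR1 (90 nM in the dispensed reagent) was pre-reduced with 400 uM NADPH for 5 min at room temperature, then incubated with compound for 15 min. After 400 uM selenite was added, NADPH fluorescence (Ex 340/Em 450 nm) was followed for 8 min.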
FBPA coupling cs – coupling enzyme interference in Giardia aldolase counter-screen; actives 0.67% (n = 290,000); activity change, negative = inhibition, % at 58.2 µM, hits read low; coupling enzyme system counterscreen, AmpLite Red fluorescence; in the data active means activity change below about -30%
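Coupling enzymes only (glyceraldehyde-3-phosphate) + compound, at 57.5 uM final, 10 min RT; add substrate/coupling/AmpLite Red mix, 20 min RT; fluorescence ex 525/em 598 nm. Actives flag coupling-system interference.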
* hit, by the source's call; i = inactive; ? = inconclusive; / = not tested or not shown; [ ] = dose if it differs, or a comment. Unless noted, the call rests on the fitted dose curve; in most records, active means well fitted curve in the direction sought with a large enough effect; inconclusive means small, poorly fitted or top-dose-only effect, or another doubt; inactive means no such curve, though single readings can be large; an effect the other way counts as inactive or inconclusive. Unless noted, on the % scale 0 is the no-effect control and ±100 the full control effect.

SMILES | Giardia kill | TrxR1 substrate | PI4K2A block | GALK inh | TrxR1 inh | FBPA coupling cs
CCOC(=O)c1cc(CC)sc1/N=C/c1c(O)[nH]c(=S)[nH]c1=O | 21 | -11% | -3 | 0% | ? | -88*
Nc1c(C(=O)NCc2ccco2)c2nc3ccccc3nc2n1Cc1ccc(F)cc1 | -7 | 40%[57.1 µM] | ? | -1% | -62% | -40*
COc1ccc2c(c1)CCC1C2CC[C@@]2(C)C1CC[C@@H]2NCCCCCCN1C(=O)C=CC1=O (stereo partly drawn) | / | 8%[57.1 µM] | 1 | / | ? | /
Cc1cc(C)cc(N2C(=O)NC(=O)/C(=C\c3cccn3-c3ccc(Cl)cc3)C2=O)c1 | 7 | -10% | -50* | -3% | ? | 2
O=C1C(Cl)=CC(=Nc2ccc(O)cc2)C=C1Cl | 14 | -3% | -8 | / | 1.6µM* | -22
O=C1NC(=O)N(c2ccccc2)C(=O)/C1=C/c1ccc(Sc2ccccc2)o1 | 4 | -4% | ? | 3% | 14µM* | 2
COc1ccc(CNC(=O)c2cnn3c(C)c(Cc4ccc(F)cc4)c(C)nc23)cc1 | / | 38%[57.1 µM] | 1 | / | 60%[57.1 µM] | /
COc1ccccc1N1C(=O)NC(=O)/C(=C/c2ccc([N+](=O)[O-])s2)C1=O | -12 | -9% | -11 | / | ? | -13
COc1cc(/C=C2/C(=O)NC(=O)N(c3ccccc3)C2=O)ccc1O | -3 | -20% | -6 | / | 45µM* | 1
CCOC(=O)c1c(/N=C/c2c(O)n(-c3cccc(C)c3)c(=O)[nH]c2=O)sc2c1CCCC2 | -2 | -1% | -4 | / | 1% | 2
CCOC(=O)Cn1cc([N+](=O)[O-])nc1[N+](=O)[O-] | -21 | -4% | 7 | -2% | ? | -39*
COC(=O)Cn1cc(C=C2C(=O)NC(=O)NC2=O)c2ccccc21 | 11 | -2% | ? | -1% | ? | 4
O=C1NC(=O)N(c2cccc(Cl)c2)C(=O)/C1=C\c1ccc(Sc2nc3ccccc3[nH]2)o1 | -25 | 5% | ? | 1% | 8.9µM* | 5
Cc1ccc(-n2c(-c3nn(C)c(C)c3Cl)n[nH]c2=S)cc1 | 17 | -11% | -20 | 0% | 40µM* | -3
O=C(CN1CCCC2CCCCC21)c1ccc(I)cc1 (stereo not drawn) | / | 1% | / | / | -31% | /
CCN(CC)c1ccc(CC2C(=O)N(C)C(=O)N(C)C2=O)cc1 | 16 | -5% | -6 | -1% | 32µM* | 0
Nc1c(C(=O)NCCCc2ccccc2)c2nc3ccccc3nc2n1Cc1cccs1 | -2 | 48% | -6 | -1% | -42%[57.1 µM] | -51*
N#CC(C#N)=Cc1cccnc1 | -10 | 15%[57.1 µM] | -9 | 3% | 14µM* | 3
CCOP(=O)(OCC)C(O)c1cccc([N+](=O)[O-])c1 (stereo not drawn) | 6 | 0% | -5 | 3% | -77%[57.1 µM] | 0
C=CCN1CC[C@]23CCCC[C@H]2[C@H]1Cc1ccc(O)cc13 | / | / | 1 | / | / | /
N#CC(C#N)=NNc1ccc([N+](=O)[O-])cc1 | 8 | ? | -5 | / | 22µM* | 13
O=c1[nH]c(=S)[nH]c(O)c1/C=C1/C=c2ccccc2=N1 | 21 | -3% | -23 | -20% | 20µM* | -1
CCN1C(=O)NC(=O)/C(=C/c2cc(C)n(-c3sc(C)c(C)c3C#N)c2C)C1=O | 26 | -3% | -21 | 2% | ? | -37*
Cc1o[nH]c(=O)c1CC(N)C(=O)O (stereo not drawn) | / | -4%[57.1 µM] | -2 | / | -15%[57.1 µM] | /
N[C@@H](CCl)C(=O)O | 8 | 3%[57.1 µM] | -6 | / | 3%[57.1 µM] | /
CC1=C(O)C(=O)C=C2C1=CC=C1[C@]2(C)CC[C@@]2(C)C3C[C@](C)(C(=O)O)CC[C@@]3(C)CC[C@@]12C (stereo partly drawn) | / | / | / | / | / | 2
COc1cccc(N2C(=O)NC(=O)/C(=C/c3ccc([N+](=O)[O-])s3)C2=O)c1 | -15 | -6%[57.1 µM] | -21 | 0% | ? | -10
Nc1cc2nc3ccccc3nc2cc1N | -4 | 10%[57.1 µM] | -12 | 9% | 9%[57.1 µM] | -34*
CCn1nc(/C=C/c2ccccc2)nc2c(=O)n(C)c(=O)nc1-2 | -94* | 16µM* | -69* | 5% | ? | 1
C1CN2CCC1CC2 | / | / | 5 | / | / | /

Screening results: PubChem, National Center for Advancing Translational Sciences (NCATS)
